ROC1-CUL1 inh: inhibitors of human ROC1-CUL1 ubiquitin ligase activity | E3 ubiquitin-protein ligase RBX1 (Homo sapiens) + Cullin-1 (Homo sapiens), P62877+Q13616 | in vitro K48 di-Ub FRET, acceptor:donor ratio, 45 min | inhibition, % at 10 µM | 0.6% of 140,000 active | AID 1347404, 2020; in the data active = inhibition above about 25%
Target sequence (P62877 whole entry, looked up): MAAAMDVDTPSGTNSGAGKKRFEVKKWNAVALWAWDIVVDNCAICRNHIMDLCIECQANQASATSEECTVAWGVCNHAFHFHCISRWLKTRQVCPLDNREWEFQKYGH
Target sequence (Q13616 whole entry, looked up): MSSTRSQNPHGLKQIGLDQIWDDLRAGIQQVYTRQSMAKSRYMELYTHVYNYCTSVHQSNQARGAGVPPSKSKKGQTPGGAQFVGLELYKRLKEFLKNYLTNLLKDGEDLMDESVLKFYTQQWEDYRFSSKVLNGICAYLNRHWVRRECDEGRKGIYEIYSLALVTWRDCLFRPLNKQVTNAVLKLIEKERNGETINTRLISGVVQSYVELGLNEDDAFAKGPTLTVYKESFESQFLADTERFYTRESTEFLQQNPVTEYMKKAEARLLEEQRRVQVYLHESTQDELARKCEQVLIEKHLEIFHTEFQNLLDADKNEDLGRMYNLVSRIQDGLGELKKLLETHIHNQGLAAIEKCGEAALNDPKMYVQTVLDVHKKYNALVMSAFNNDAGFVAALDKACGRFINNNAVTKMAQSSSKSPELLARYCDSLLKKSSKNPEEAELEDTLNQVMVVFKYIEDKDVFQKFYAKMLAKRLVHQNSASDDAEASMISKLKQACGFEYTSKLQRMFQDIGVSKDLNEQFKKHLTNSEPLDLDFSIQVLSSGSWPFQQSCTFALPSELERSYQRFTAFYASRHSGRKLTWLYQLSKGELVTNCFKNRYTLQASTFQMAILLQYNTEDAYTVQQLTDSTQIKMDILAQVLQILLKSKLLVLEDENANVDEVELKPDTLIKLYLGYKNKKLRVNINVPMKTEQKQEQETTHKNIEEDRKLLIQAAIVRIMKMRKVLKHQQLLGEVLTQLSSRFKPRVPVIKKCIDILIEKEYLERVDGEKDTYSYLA
* hit, by the source's call. The full list was thinned out, with hits kept by preference.

SMILES | ROC1-CUL1 inh
Cc1ccc(CNC(=O)c2cc(-c3ccc(C)o3)nc3ccccc23)cc1 | 8
CCS(=O)(=O)N1CCC(C(=O)N2CCN(C/C=C/c3ccccc3)CC2)CC1 | -6
CC1C(=NC(=O)CSc2nnc(-c3ccccc3)n2-c2ccccc2)C(=O)N(c2ccccc2)N1C (centres undefined) | -3
COc1ccc(OC)c(NC(=O)c2c(NCc3ccc(C)o3)sc3c2CCCCC3)c1 | 30*
COc1cc(/C=C2/C(=O)NN(c3ccc(F)cc3)C2=O)cc(Cl)c1O | -3
CC(=O)N1CCc2cc(S(=O)(=O)NC(CC(C)C)C(=O)NCCc3cccc(C)c3)ccc21 (centres undefined) | 44*
C/C(=N/NC(=O)CSc1nnc(-c2ccccc2)n1-c1ccc(C)cc1)c1ccccc1 | 2
O=C(Nc1ccc2nc(SCC(=O)N3CCOCC3)sc2c1)c1cccc(F)c1 | 4
Cc1cccc(NC(=O)CN2C(=O)N=C(Cc3c[nH]c4ccccc34)C2=O)c1 | -8
CN(C)c1ccc(/C=C\c2ccccc2)cc1 | 4
COc1ccccc1NC(=S)N1CCC(C(O)(c2ccccc2)c2ccccc2)CC1 | 9
COc1ccc(OC)c(NS(=O)(=O)c2cccc3cccnc23)c1 | 1
CC(C)Oc1cc(-n2ncc(=S)n(C)c2=O)c(F)cc1Cl | 7
O=c1nc(C(Cl)(Cl)Cl)nc2ccccn12 | 2
Cc1[nH]n(-c2ccccc2)c(=O)c1C(c1ccc(OCc2ccc(F)cc2)cc1)c1c(C)[nH]n(-c2ccccc2)c1=O | -7
Cc1ccc(N2NC(=O)/C(=C/c3ccc(-c4ccc(S(=O)(=O)Nc5nccs5)cc4)o3)C2=O)cc1 | 72*
COc1ccccc1Oc1ncccc1CNC(=O)c1ccnc(N)c1 | -2
Cc1ccc(Cc2nn3c(-c4ccccc4)nn(-c4ccccc4)c3nc2=O)cc1 | -2
COc1ccc(C2C3=C(N=c4s/c(=C/c5cccc(OC)c5O)c(=O)n42)c2ccccc2CC3)cc1 (centres undefined) | -9
COc1nc(Cl)cn(-c2ccc(C)cc2)c1=O | 3
Fc1ccc(/C=C/c2nn3c(-c4ccco4)nnc3s2)cc1 | 9
O=C1NN(c2ccc(Br)cc2)C(=O)/C1=C\c1ccc(O)cc1 | 2
CSC1=NC(=O)C(C(c2ccc(Cl)cc2)C2C(=O)N=C(SC)NC2=O)C(=O)N1 (centres undefined) | -4
Cc1cccc(CN2CCN(Cc3ccc(C)o3)C(CCO)C2)n1 (centres undefined) | 1
COc1ccc(C2(C(=O)N3CCCCC3)CCOCC2)cc1 | 1
SMILES | ROC1-CUL1 inh
CCC(C(=O)NCC(C)C)c1ccccc1 (centres undefined) | 2
CC1=NN(c2ccccc2)C(=O)/C1=C\C1=Nc2ccccc2C1 | 11
CCOc1cccc(CNc2ccc(O)cc2)c1OCc1ccccc1 | 97*
CCN(CC)C(=O)Sc1cncc(SC(=O)N(CC)CC)c1 | -2
CCOC(=O)C1=C(C)N=c2s/c(=C/c3cc(I)c(OC)c(OC)c3)c(=O)n2C1c1ccc(N(C)C)cc1 (centres undefined) | 8
COc1ccccc1C1C(C(=O)c2ccc(Cl)cc2)C(=O)C(=O)N1CCOCCO (centres undefined) | 9
NC(=O)CSc1nc(N2CCOCC2)nc(N2CCOCC2)n1 | 50*
CCCCOCCCNC(=O)CS(=O)(=O)Cc1ccccc1 | 7
Cc1nc2c(=O)n(C)c(=O)n(C)c2nc1Cl | 71*
Cc1ccc(/C=C2/C(=N)N3N=C(c4ccc(C)cc4)SC3=NC2=O)cc1 | 6
COc1ccc(-c2cc(C(F)(F)F)n3nc(C(=O)NCc4ccco4)c(Br)c3n2)cc1 | 29*
COc1ccc(/C=c2/sc3n(c2=O)C(c2cccc(F)c2)C2=C(N=3)c3ccccc3CC2)cc1OC (centres undefined) | -1
O=C1N=c2ccccc2=C1c1sc(Nc2ccc(Br)cc2)nc1O | 4
O=C(Nc1ccc2nc(SCC(=O)N3CCOCC3)sc2c1)c1cccc(Br)c1 | 27*
COc1cc2c(cc1OC)C(=O)CCS2 | 0
CCOc1cc2c(cc1OCC)C(c1ccccc1OC)CC(=O)N2 (centres undefined) | 10
C/C(=C\c1cc(C(=O)NCc2ccccc2)c(C)o1)CO | 12
COc1cc2nc(N(C)C)c(CNC3CCCCCC3)cc2c(OC)c1OC | 3
O=C1NN=C2N=C(C(F)(F)F)C=C(C(F)(F)F)C12 (centres undefined) | 97*
COc1ccccc1N(Cc1ccc(F)cc1)S(C)(=O)=O | 3
COc1cc(N2CCN(c3ccncc3S(=O)(=O)N3CCCCC3)CC2)cc(OC)c1OC | 10
COc1ccc(C(=O)c2coc3c2C(=O)C(=O)C(Br)=C3)cc1 | 102*
N#CC1C(=N)S/C(=C/c2ccco2)C1=N (centres undefined) | 24
Nc1nc2ccc(N)c(Cl)c2c(=O)[nH]1 | -5
COC(=O)c1cc(CNC(=O)Cc2nc(-c3ccccc3)n[nH]2)cc(NC(=O)/C=C/c2ccccc2)c1 | 0
SMILES | ROC1-CUL1 inh
C#CCNC(=O)C[n+]1c2ccccc2n2nc3c(cc21)c1cccc2cccc3c21 | 0
Cc1cccc(NC(=O)CN2C(=O)S/C(=C/c3ccc(-c4cc(C(=O)O)ccc4Cl)o3)C2=O)c1 | 21
COC(=O)c1ccc(NC(=O)CSc2nc(C)nc3sc4c(c23)CCC4)cc1 | 3
Cc1ccc2c(c1)nnn2S(=O)(=O)c1ccc(C(C)(C)C)cc1 | 0
CCOc1cc(C2C3=C(CC(c4ccc(OC)c(OC)c4)CC3=O)N=C(C)C2C(=O)OCC(C)C)cc(Br)c1O (centres undefined) | -5
O=C(C1CC1)N1CCN(S(=O)(=O)c2ccccc2)CC1 | 5
O=C(O)c1ccccc1C(=O)Nc1ccc(N2CCN(c3cccc(Cl)c3)CC2)cc1 | -3
Cc1cccc(C(=O)NNC(=O)c2ccc(C(C)(C)C)cc2)c1 | -5
CCCCCCCC1=NN2C(=N)/C(=C/c3ccccc3C)C(=O)N=C2S1 | 2
COc1ccc(CCn2c(O)cc3nn(-c4nc5ccccc5s4)c(=O)c-3c2C)cc1 | 80*
CC(=O)Oc1c(C)c(=O)n(C)c2ccccc12 | -4
Nc1cc(S(=O)(=O)O)cc(C(=O)O)c1O | 12
Cc1cc(C(=O)N2CCc3[nH]nc(Cc4ccc(Cl)cc4)c3C2)n(C)n1 | -6
O=S(=O)(Nc1ccc2ccccc2c1)c1ccc(I)cc1 | 3
COc1cccc(N=c2ssc3c2-c2ccc(C)cc2N(C)C3(C)C)c1 | 3
Cn1nccc1C(=O)N1CCC2(CCCN(CC3CCC3)C2=O)C1 (centres undefined) | -2
CC1=NC2=NC(=O)/C(=C/c3ccc(Br)cc3)N2C(=O)C1 | 79*
CC(=O)Oc1ccc(C)cc1N1C(=O)c2cccnc2C1=O | -2
Cc1[nH]n(-c2ccccc2)c(=O)c1C(c1ccco1)c1c(C)[nH]n(-c2ccccc2)c1=O | 5
CSc1ccc(-c2nnn(CC(=O)Nc3ccc(Br)cc3)n2)cc1 | 1
CCOC(=O)C1=C(C)N=c2s/c(=C/c3ccccc3O)c(=O)n2C1c1ccc2c(c1)OCO2 (centres undefined) | -6
O=c1oc2c(cc(NS(=O)(=O)c3ccc(Br)cc3)c3ccccc32)s1 | 2

Screens deposited in PubChem BioAssay by Pan Lab, Icahn School of Medicine at Mount Sinai.
